Results as given in PubChem BioAssay.

How the values were obtained:
[1] = biological target: Tumor necrosis factor receptor superfamily member 10B (Homo sapiens) (UniProt O14763); assay: caspase-8 TRAIL sensitization, hit retest, confirmation, cell-based, NB7+caspase-8, with/without TRAIL, luminescence panel (AID 651596); settings: NB7 neuroblastoma + caspase-8, TRAIL sensitization, luminescence viability, with TRAIL, mean of runs, at 10 µM, stronger effect = higher value
[2] = as above; settings: NB7 neuroblastoma + caspase-8, without TRAIL, luminescence viability, without TRAIL, mean of runs, at 10 µM

Chain of Tumor necrosis factor receptor superfamily member 10B (Homo sapiens) (O14763 whole entry, looked up): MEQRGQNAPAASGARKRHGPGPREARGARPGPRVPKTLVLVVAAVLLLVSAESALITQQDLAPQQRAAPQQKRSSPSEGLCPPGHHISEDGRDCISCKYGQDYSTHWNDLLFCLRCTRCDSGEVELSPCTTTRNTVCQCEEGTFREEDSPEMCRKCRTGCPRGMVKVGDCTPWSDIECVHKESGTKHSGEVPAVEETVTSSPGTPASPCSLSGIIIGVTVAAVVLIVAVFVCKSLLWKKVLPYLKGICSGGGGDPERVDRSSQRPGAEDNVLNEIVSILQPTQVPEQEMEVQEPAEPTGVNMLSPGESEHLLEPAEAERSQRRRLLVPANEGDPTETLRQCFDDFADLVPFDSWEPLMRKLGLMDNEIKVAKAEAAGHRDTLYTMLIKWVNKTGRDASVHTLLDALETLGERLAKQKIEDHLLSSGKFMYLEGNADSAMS

SMILES: Clc1ncnc2c1oc1ccccc12
- activity [1]: 82.7%
- activity [2]: 60.4%

SMILES: COc1ccc(Oc2c(Cl)cnn(-c3ccc(C)cc3)c2=O)cc1
- activity [1]: 96.9%
- activity [2]: 89.9%

SMILES: Cc1nc(-c2ccc(C(=O)Nc3cccc(F)c3)cc2)cs1
- activity [1]: 76.6%
- activity [2]: 73.5%

SMILES: Cc1ccc(NC(=O)N2CCc3ccccc32)cc1C
- activity [1]: 71.9%
- activity [2]: 66.1%

SMILES: CC(C)c1ccc(NC(=O)CSc2ncccc2C(=O)Oc2cccc([N+](=O)[O-])c2)cc1
- activity [1]: 68.1%
- activity [2]: 61.5%

SMILES: Cc1ccc(-n2c(-c3ccc(Br)cc3)c[n+]3c2CCc2ccc4cccnc4c2-3)cc1
- activity [1]: 70.2%
- activity [2]: 63%

SMILES: CCOC(=O)c1cn(-c2ccc(F)c(F)c2F)c2c(F)c(F)c(F)cc2c1=O
- activity [1]: 64%
- activity [2]: 41.5%

SMILES: CNC[C@@H](Cc1ccccc1)NC[C@@H](CC1CCCCC1)NCCCc1ccccc1
- activity [1]: 99.3%
- activity [2]: 99.6%

SMILES: CC(C)c1ccc(/C=C/c2ccc(=O)n(C)n2)cc1
- activity [1]: 68.1%
- activity [2]: 66.6%

SMILES: COc1ccc(C=Cc2ccc3ccccc3n2)c(OC)c1
- activity [1]: 79.1%
- activity [2]: 68.5%

SMILES: COc1ccc2oc(C(=O)N3CCc4ccccc43)c(C)c2c1
- activity [1]: 82.7%
- activity [2]: 82.4%

SMILES: COc1ccc(C(=O)Nc2ccccc2C(N)=O)cc1
- activity [1]: 56.5%
- activity [2]: 56.2%

SMILES: Nc1c(C(=O)Nc2nc3ccccc3s2)sc2nc(-c3cccs3)ccc12
- activity [1]: 97.8%
- activity [2]: 98.7%

SMILES: Oc1cccc2ccc(Nc3ccccn3)nc12
- activity [1]: 88.8%
- activity [2]: 95.5%

SMILES: CCC(C)N(CC(=O)Nc1cccc(C)c1C)C(=O)CCl (configuration not stated)
- activity [1]: 99.5%
- activity [2]: 99.3%

SMILES: Cn1c(N)c(C(=O)CCl)c(=O)n(Cc2ccccc2)c1=O
- activity [1]: 96%
- activity [2]: 77.9%

SMILES: CCCc1cc(C(=O)N/N=C/c2ccc(CC)s2)c2ccccc2n1
- activity [1]: 68.8%
- activity [2]: 56.9%

SMILES: CC(=O)Nc1ccc(/C=N/Nc2nc3ccccc3[nH]2)cc1
- activity [1]: 76.2%
- activity [2]: 75.5%

SMILES: COc1cccc2oc3cc(C#CC4(O)CCCCC4)ccc3c(=O)c12
- activity [1]: 71.2%
- activity [2]: 68.8%

SMILES: OCC1OC(n2cnc3c(=S)nc[nH]c32)CC1O (configuration not stated)
- activity [1]: 31.4%
- activity [2]: 35.7%

SMILES: O=[N+]([O-])c1ccc(N2CCN(Cc3ccccc3)CC2)c2c1no[n+]2[O-]
- activity [1]: 99.2%
- activity [2]: 99.1%

SMILES: Cc1ccc(C(=O)c2no[n+]([O-])c2C(=O)c2ccc(C)cc2)cc1
- activity [1]: 98%
- activity [2]: 92%

SMILES: C=CCn1c(C)cc(C(=O)CN2C(=O)c3ccccc3C2=O)c1C
- activity [1]: 60.2%
- activity [2]: 57.3%

SMILES: Cc1cccc(C(=O)Nc2ccc(C(=O)Nc3ccc(O)cc3)cc2)c1
- activity [1]: 79.9%
- activity [2]: 89.1%

SMILES: C(/C=C/c1ccccn1)=C\c1ccccc1
- activity [1]: 7.58%
- activity [2]: 14.6%

SMILES: Cc1cccc(-n2ncc3c(N4CCC(C)CC4)ncnc32)c1
- activity [1]: 44.7%
- activity [2]: 34.7%
